# “And” between values parts separate entries of the source, which are not always exact repeats. Identical values can stand only once. About 3,300 (0.97%) of roughly 340,000 compounds were called active. Many of the other results were omitted from the sample, so actives are more common in it than they were. Values without a mark were called inactive.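 How the source made its calls: active means inhibition above the mean over all tested compounds plus 3 SD (cut at about 30% in these data); inactive means the rest.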
# Molecular target: Platelet-activating factor acetylhydrolase 2, cytoplasmic (Homo sapiens) (UniProt Q99487)
# Test: inhibition of cytoplasmic PAF acetylhydrolase 2 – biochemical, fluorescence polarization, human, primary screen (AID 492956);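 further: inhibitors block probe labeling of enzyme so polarization drops; 0% = enzyme with DMSO and 100% = wells lacking PAFAH2 protein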
# Conditions: recombinant PAFAH2, FP-rhodamine activity probe, at 3.39 µM, stronger effect = higher value
row,SMILES,inhibition
1,COc1cc(/C=C/C(=O)OCC(=O)NC(=O)NCc2ccccc2)ccc1OCC#N,-1.43%
2,CCN(CC)CCn1c2ccc(Cl)cc2c2nc(C)sc21,-2.76%
3,Cc1ccn2c(=O)nc(SCC(=O)NCc3ccc(F)cc3)nc2c1,10.6%
4,O=C(NNC(=O)c1ccccc1O)c1ccccc1O,39% (active)
5,O=C(NCc1cc(C(F)(F)F)cc(C(F)(F)F)c1)C1CC(c2cccc(F)c2)=NO1 (configuration not stated),6.39%
6,O=C(/C=C/c1ccccc1[N+](=O)[O-])OCC(=O)N1CCCC1,7.52%
7,COc1ccc(SCc2noc(C(=O)NCC3CCCO3)c2C(=O)O)cc1 (configuration not stated),0.7%
8,CCc1ccc(C(=O)COC(=O)c2ccco2)cc1,9.26%
9,Cc1cc(=O)oc2c3c(cc(OCC(=O)NCc4ccccn4)c12)OC(C)(C)CC3,14.1%
10,Cc1ccc(F)cc1S(=O)(=O)Nc1cccc(C(=O)N2CCCC(C(N)=O)C2)c1 (configuration not stated),45.3% (active)
11,CC1CC(C)CN(c2ccc(S(=O)(=O)N3CCOCC3)cc2)C1 (configuration not stated),13.7%
12,CCOC(=O)C1=C(CNC2CCCCC2)NC(=O)NC1c1cc(C)ccc1C (configuration not stated),-10.1%
13,O=C(OCC(=O)N1CCN(c2ccccc2)CC1)c1ccc([N+](=O)[O-])s1,35.3% (active)
14,CCCCCn1c(=O)[nH]c2cc(C(=O)NCCCN3CCCCC3C)ccc2c1=O (configuration not stated),-5.12%
15,O=C(Nc1nnc(SCc2ccccc2Cl)s1)c1cccc([N+](=O)[O-])c1,32.2% (active)
16,CC(Nc1ccc([N+](=O)[O-])cc1[N+](=O)[O-])c1ccccc1 (configuration not stated),4.73%
17,Cc1cc(C)n2nc(C(=O)OCC(=O)N(CCC#N)c3ccc(F)cc3)nc2n1,-0.66%
18,O=C(O)C(c1ccccc1)N1C(=O)/C(=C\c2ccc(-c3cccc(Cl)c3)o2)SC1=S (configuration not stated),40.3% (active)
19,O=CN1CCN(C(=O)c2ccc(Br)o2)CC1,0.55%

row,SMILES,inhibition
1,COc1ccc(Nc2nc(N)nc(CSC(=S)N3CCC(C)CC3)n2)cc1,5.5%
2,Nc1nc(SCc2cccc(Br)c2)n[nH]1,-14.7%
3,O=C(OCCOc1ccccc1F)c1cc(S(=O)(=O)N2CCOCC2)ccc1F,-1.58%
4,O=C(COC(=O)c1ccccc1Cl)NC1CCCCCCC1,68.9% (active)
5,O=C(O)Cc1csc(-c2cccc(Oc3ccccc3)c2)n1,3.06% and 0.17%
6,Nc1ccc(C(=O)OCC(=O)NC2CCS(=O)(=O)C2)cc1[N+](=O)[O-] (configuration not stated),0.87%
7,O=C(COC(=O)c1cccs1)NCc1cccs1,44.2% (active)
8,COc1ccc(F)cc1C(=O)COC(=O)c1n[nH]c(=O)c2ccccc12,0.13%
9,O=c1ccc2c(-c3ccccc3S(=O)(=O)O)c3ccc(O)c(O)c3oc-2c1O,74.3% (active)
10,CN(CC(=O)Nc1ccc(OC(F)F)cc1)S(=O)(=O)/C=C/c1ccccc1,3.38%
11,O=C(O)c1ccc(NN=CC2=C(N3CCOCC3)/C(=C/c3ccccc3)CC2)cc1,1.44%
12,Cc1ccc2c(c1)C1CN(C)CCC1N2S(=O)(=O)c1cccc(F)c1 (configuration not stated),4.06%
13,O=C1CCc2cc(S(=O)(=O)N3CCC(C(=O)NCc4ccccc4Cl)CC3)ccc2N1,7.4%
14,O=C(COC(=O)c1ccc([N+](=O)[O-])o1)NC12CC3CC(CC(C3)C1)C2,59.8% (active)
15,C/C=N/NC(=O)CCCC(=O)N/N=C/C,-3.09%
16,COCCNC(=O)CN(Cc1ccco1)C(=O)CCC(=O)Nc1nccs1,-1%
17,Cc1ccc2[nH]c(=O)c(CN(C)S(=O)(=O)c3cccc4nonc34)cc2c1,-8.49%
18,CC(C)C1C2=C(CC(C)(C)CC2=O)ON1c1ccccc1 (configuration not stated),-5.16%
19,C=CCNc1nnc(SCC(=O)N2CCCCC2)c2ccccc12,-3.63%

row,SMILES,inhibition
1,COc1ccc(-n2c(C)nn(CC3CC3)c2=O)cc1,0.47%
2,COc1ccc(CN2CC[C@H]3C=CC[C@@H](C(=O)N4CCOCC4)[C@H]3C2=O)cc1OC,-0.91%
3,COc1ccccc1-c1cnn2c(N3CCOCC3)cc(C)nc12,-3.57%
4,CCOc1ccc(NC(=O)COc2ccc(C(=O)NC3CCCc4ccccc43)cc2OC)cc1 (configuration not stated),-2.16%
5,COc1ccccc1C(=O)NC(=S)NC12CC3CC(CC(C3)C1)C2,-0.29%
6,Cc1cc(=O)oc2c(C)c(OC(C)C(=O)NC3CCN(Cc4ccccc4)CC3)ccc12 (configuration not stated),1.42%
7,CCO/C=C1\C(=O)N(c2ccc(OCC)cc2)C(=O)c2ccccc21,5.93%
8,CCOC(=O)C1=C(N)N(c2ccc(C)cc2)C2=C(C(=O)CCC2)C1c1cccs1 (configuration not stated),11%
9,COCC1CCCN(C(=O)c2ccc3oc(C(C)C)nc3c2)C1 (configuration not stated),2.06%
10,Cc1cccc(C(=O)OCC(=O)NCC(C)C)c1O,3.36%
11,COc1ccc(C2(CNC(=O)Cc3ccc(OC)c(OC)c3)CCCC2)cc1,0.3%
12,O=C(Cc1ccc(S(=O)(=O)N2CCOCC2)s1)NCCOc1ccccc1F,38.8% (active)
13,Cc1nc([N+](=O)[O-])nn1C12CC3CC(CC(Br)(C3)C1)C2,4.57%
14,CC1CCc2c(c3ccccc3[nH]c2=O)O1 (configuration not stated),-0.64%
15,O=C(OCC(=O)N1CCCCCC1)c1ccc(Br)c(S(=O)(=O)N2CCOCC2)c1,8.68%
16,COCCN(CCOC)c1nc(N)c2c(N)nc3c(c2c1C#N)CC(=O)N3Cc1ccc(Cl)cc1,5.58%
17,COc1ccc(S(=O)(=O)N2CCOCC2)cc1NC(=O)CC1CC2CCC1C2 (configuration not stated),70.4% (active)
18,COc1cc(C(=O)NCc2nnc(SCC(=O)Nc3nc4ccc(C)cc4s3)o2)cc(OC)c1OC,4.41%
19,CC(C)N(Cc1ccccc1)C(=O)COC(=O)c1ccccc1SCC(=O)N1CCCC1,-10.1%

# From PubChem BioAssay AID492956 (The Scripps Research Institute Molecular Screening Center, 2010)
